High-throughput results: PubChem BioAssay, several laboratories
The list is not random: actives were taken first. Their share in the collection is about 28%.
CYP2C19 inh – human CYP2C19 inhibition; hit rate 21% among 96,000; CYP2C19 Supersomes, luciferin-H EGE luminescence, 30 min; P33261; inhibition, % at 5 µM; AID 778;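 active = CYP2C19 inhibition above a set limit at 5 µM in the primary screen, cut at about 50% in these data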;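 also: plate controls were negative control wells for no effect and 2.5 mM tranylcypromine positive control for full effect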
PLK1 PBD inh – blocks phosphopeptide binding to human Plk1 polo box domain | P53350 | Plk1 PBD phosphopeptide binding, fluorescence polarization | inhibition, %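 (tested at about 20 µM)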 | hit rate 0.13% among 97,000 | AID 693; in the data active = inhibition above about 34%, passing the limit was not always enough
PLK1 inh – blocks human PLK1 kinase activity; P53350; inhibition, % at 10 µM; hit rate 0.53% among 97,000; recombinant PLK1 kinase, TR-FRET peptide phosphorylation;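 active = inhibition of 50% or more in the single-concentration screen; inactive = inhibition below 50%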;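 also: 0% = DMSO max control and 100% = H-89 dihydrochloride min control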
CYP2C9 inh – blocks human cytochrome P450 2C9; P11712; AID 777; inhibition, % at 5 µM; CYP2C9 Supersomes, luciferin-H conversion, luminescence; hit rate 20% among 96,000;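 active = blocking of liver enzyme CYP2C9 beyond about 50% at 5 µM, limit read from the data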
Target sequence (P11712 whole entry, looked up): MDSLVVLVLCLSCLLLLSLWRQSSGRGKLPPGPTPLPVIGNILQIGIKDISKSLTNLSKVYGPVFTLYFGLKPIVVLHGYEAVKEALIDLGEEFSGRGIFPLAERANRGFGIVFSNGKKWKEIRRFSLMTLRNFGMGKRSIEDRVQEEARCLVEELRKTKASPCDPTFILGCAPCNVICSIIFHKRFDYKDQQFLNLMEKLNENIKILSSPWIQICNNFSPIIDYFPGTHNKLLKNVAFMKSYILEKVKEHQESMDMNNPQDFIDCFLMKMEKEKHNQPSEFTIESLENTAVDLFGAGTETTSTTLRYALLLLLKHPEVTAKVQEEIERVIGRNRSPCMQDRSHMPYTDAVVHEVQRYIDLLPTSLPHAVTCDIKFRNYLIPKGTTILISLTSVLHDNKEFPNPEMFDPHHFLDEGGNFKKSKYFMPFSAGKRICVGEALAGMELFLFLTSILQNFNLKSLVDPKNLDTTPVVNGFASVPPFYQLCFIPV
CYP2C9 act – CYP2C9 (human) activation. activation factor at 5 µM. recombinant CYP2C9, luciferin-H conversion, luminescence; hits give high values; factor 1 = untreated enzyme, 0 = blocked. hit rate 1.4% among 96,000. P11712;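 active = activation factor of 2 or more for CYP2C9 at a 5 µM dose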;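 also: 0 = sulfaphenazole-blocked wells and 1 = vehicle-only wells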
CYP2C19 act – activators of human cytochrome P450 2C19; P33261; recombinant CYP2C19, luciferin-H EGE luminescence; hits give high values; 0 = fully inhibited enzyme, 1 = untreated enzyme; activation factor at 5 µM; 96,000 tested, under 10 active; AID 1025;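 active = activation factor of at least 2 at 5 µM in the primary screen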;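 also: 0 = wells with 2.5 mM tranylcypromine and 1 = vehicle-only wells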
Numbers without * were called inactive; · = not tested or not shown.

SMILES	CYP2C19 inh	PLK1 PBD inh	PLK1 inh	CYP2C9 inh	CYP2C9 act	CYP2C19 act
COc1ccc(S(=O)(=O)NCc2ccc3c(c2)cc(C)n3C)cc1	75.8*	-38.8	-12.4	17.7	0.8	0.2
C=CCn1c(SCc2nc3ccccc3c(=O)[nH]2)nnc1-c1cc2cc(Cl)ccc2o1	45.0	2.9	-21.1	68.3*	0.3	0.6
Cc1ccc(N(C(=O)C(F)(F)F)C(C(=O)NC2CCCCC2)c2cccs2)cc1 (centres undefined)	31.1	-14.7	-4.4	55.0*	0.4	0.7
C=CCNC(=O)C1CC(=O)N(c2ccc(OCC(=O)Nc3ccc(OC)cc3)cc2)C1 (centres undefined)	-16.2	-1.4	-1.1	7.0	0.9	1.2
CC/C(=N\O)c1ccc(O)c(OC)c1	2.7	·	·	-2.2	1	1
Cc1ccc(C23CC4CC(CC(CC(=O)N5CCOCC5)(C4)C2)C3)cc1	·	-21.1	-11.4	·	·	·
COC(=O)c1ccc2c(=O)n(NC(=O)C(c3ccccc3)c3ccccc3)c(=S)[nH]c2c1	0.6	-6.2	-1.6	62.0*	0.4	1
O=[N+]([O-])c1cccc(C(=Nc2ccc(Cl)cc2)NO)c1	87.9*	-10.0	2.9	71.3*	0.3	0.1
COc1ccc(-c2nnn(CC(=O)N(Cc3cccs3)C(C)C(=O)NCCC(C)C)n2)cc1OC (centres undefined)	33.8	0.1	-8.9	30.8	0.7	0.7
COc1cc2c(cc1OC)CN(C(=O)CSc1nnc(C)s1)CC2	7.9	-5.7	-7.5	15.0	0.8	0.9
c1ccc2sc(Cc3nnc4n3CCCCC4)nc2c1	16.5	·	·	-10.1	1.1	0.8
CCCCCOc1ccc(OC(=O)c2ccncc2)cc1	38.8	-18.6	-18.7	37.5	0.6	0.6
Cc1c(C(=O)N2CCN(c3ccccc3)CC2)sc2ncnc(N3CCN(c4ccccc4)CC3)c12	·	-15.5	-9.4	·	·	·
Cc1ccc(-c2nn3c(C)nnc3c3ccccc23)cc1S(=O)(=O)NCc1ccco1	27.5	-28.4	-2.7	43.8	0.6	0.7
O=C(O)c1cccc(NC(=S)NC(=O)C(c2ccccc2)c2ccccc2)c1	-3.7	31.6	-10.2	81.6*	0.2	1
O=[N+]([O-])c1cccc(C(=Nc2ccccc2Cl)NO)c1	87.4*	-13.2	5.0	61.7*	0.4	0.1
Cc1ccc(CN(c2ccc(C(=O)Nc3ccc4c(c3)OCO4)cc2)S(C)(=O)=O)cc1	43.8	-1.6	3.5	39.5	0.6	0.6
Cc1onc(-c2c(F)cccc2Cl)c1C(=O)OCC(=O)NC(c1ccccc1)c1ccccc1	30.2	-1.9	-10.9	83.5*	0.2	0.7
Cc1cccc(N(CC(=O)NC2CCCCC2)C(=O)c2ccc(C)s2)c1	39.8	-27.9	-0.7	59.7*	0.4	0.6
Cc1nc([N+](=O)[O-])c(Br)n1CC(=O)c1ccccc1	51.1*	-9.9	-4.3	17.2	0.8	0.5
O=C(Nc1ccc(Cl)c(Cl)c1)N1CCSC1c1ccco1 (centres undefined)	43.1	-14.9	0.3	59.1*	0.4	0.6
CCNc1nc(NC(C)CC)nc(Oc2ccc(=O)[nH]n2)n1 (centres undefined)	50.3*	2.9	-9.4	4.3	1	0.5
COc1ccccc1-c1noc(-c2ccccc2)n1	52.5*	-4.6	-12.8	7.1	0.9	0.5
CCOC(=O)N1CCN(C(=O)C(C)N(c2ccc(Oc3ccccc3)cc2)S(C)(=O)=O)CC1 (centres undefined)	18.9	·	·	16.1	0.8	0.8
O=C(CN1C(=O)COc2ccccc21)N1CCc2ccccc21	56.7*	6.3	4.4	42.1	0.6	0.4
CC(C)(C)Cc1nnc(NS(=O)(=O)c2ccc(F)cc2)s1	9.9	8.1	-12.4	32.7	0.7	0.9
COc1ccc(N2CCN(C(=O)c3cc4c(-c5cccc(OC)c5)nn(C)c4s3)CC2)cc1	22.9	·	·	51.3*	0.5	0.8
O=C(Nc1nncs1)c1cccc(S(=O)(=O)N2CCCC2)c1	25.7	10.2	2.0	35.7	0.6	0.7
